Test [1] concerns Vero E6 infected with SARS-CoV-2. The experiment in a line: morphology score (similarity to uninfected cells); higher = more like uninfected cells. The note with it: 24 h.
Test [2] has the same test system. The experiment in a line: SARS-CoV-2 infection rate relative to infected DMSO; higher = more infection, active = 60 or less. The note with it: 24 h.

In test [1], `CCc1cc(/C(C)=N/OCc2ccc(C3CCCCC3)c(C(F)(F)F)c2)ccc1CN1CC(C(=O)O)C1` [siponimod] (10 µM) came in with a morphology score of 0.0973. The SARS-CoV-2 infection rate in test [2] was 100% (inactive).

Compound `c1ccc(C(NCc2cccnc2)(c2ccccc2)c2ccccc2)cc1` (10 µM) registered a morphology score in test [1] of -0.069. In test [2], the SARS-CoV-2 infection rate was 104% (inactive).

Compound `Fc1ccc(-n2cc(CCCCN3CCC4(CC3)OCc3ccccc34)c3ccccc32)cc1` [siramesine] (0.833333 µM) came in with a morphology score in test [1] of 0.0919. Further, the SARS-CoV-2 infection rate in test [2] is 94.5% (inactive).

With `COc1ccc(Cl)cc1[C@]1(F)C(=O)Nc2cc(C(F)(F)F)ccc21` [flindokalner] (10 µM), the morphology score in test [1] was 0.165. Also, the SARS-CoV-2 infection rate in test [2] is 99.5% (inactive).

Compound `COC(=O)N1CCN(Cc2cccc(NC(=O)Nc3ccc(C)nc3)c2F)CC1` [omecamtiv-mecarbil] (10 µM) registered a morphology score in test [1] of 0.272. Besides, the SARS-CoV-2 infection rate in test [2] is 99% (inactive).

In the case of `O=C(Nc1ccc(S(=O)(=O)Nc2nccs2)cc1)C(c1ccccc1)c1ccccc1` (10 µM), the morphology score in test [1] is -0.0899. Further, the SARS-CoV-2 infection rate in test [2] is 105% (inactive).

Regarding `CCn1cc(C(=O)O)c(=O)c2cc(F)c(N3CCNC(C)C3)c(F)c21` (configuration not stated) [lomefloxacin] (10 µM), in test [1], the morphology score turned out to be 0.0917. Further, in test [2], the SARS-CoV-2 infection rate is 96.5% (inactive).

For the compound `CO[C@@]1(NC(=O)CSC[C@@H](N)C(=O)O)C(=O)N2C(C(=O)O)=C(CSc3nnnn3C)CS[C@@H]21` [cefminox] (10 µM), in test [1], the morphology score amounted to 0.045. Moreover, the SARS-CoV-2 infection rate in test [2] is 115% (inactive).

Turning to `CCC[C@@H]1C[C@@H](C(=O)N[C@@H]([C@H]2O[C@H](SC)[C@H](O)[C@@H](O)[C@H]2O)[C@@H](C)O)N(C)C1` [lincomycin] (10 µM), in test [1], the morphology score was -0.111. Besides, the SARS-CoV-2 infection rate in test [2] is 105% (inactive).

`NC(N)=Nc1nc(CSCC/C(N)=N/S(N)(=O)=O)cs1` [famotidine] (10 µM) returned a morphology score in test [1] of -0.0119. The SARS-CoV-2 infection rate in test [2] was 106% (inactive).

In test [1], `CCOc1ccc(-n2c([C@@H](C)N(Cc3cccnc3)C(=O)Cc3ccc(OC(F)(F)F)cc3)nc3ncccc3c2=O)cc1` (racemic) (10 µM) had a morphology score of 0.181. The SARS-CoV-2 infection rate in test [2] is 98.8% (inactive).

For the compound `COc1cc(OC)c(OC)cc1C=O` [asaraldehyde] (10 µM), the morphology score in test [1] was -0.0171. For the same compound, the SARS-CoV-2 infection rate in test [2] was 110% (inactive).

Compound `N=C(N)SCCc1c[nH]cn1` [imetit] (10 µM) gave a morphology score in test [1] of 0.1. For the same compound, the SARS-CoV-2 infection rate in test [2] is 106% (inactive).

In the case of `CCCN1C[C@H](CSC)C[C@@H]2c3cccc4[nH]cc(c34)C[C@H]21` [pergolide] (10 µM), the morphology score in test [1] came out at 0.343. The SARS-CoV-2 infection rate in test [2] was 78% (inactive).

In test [1], `C=CCOc1ccccc1OCC(O)CNC(C)C` (configuration not stated) [oxprenolol] (10 µM) returned a morphology score of -0.183. In test [2], the SARS-CoV-2 infection rate is 114% (inactive).

Compound `CC(C)=CCC/C(C)=C/CC/C(C)=C/CC[C@]1(C)CCc2cc(O)cc(C)c2O1` [delta-tocotrienol] (10 µM) gave a morphology score in test [1] of 0.0442. Further, the SARS-CoV-2 infection rate in test [2] is 104% (inactive).

In turn, `CCCCCCOC(=O)NC(=N)c1ccc(NCc2nc3cc(C(=O)N(CCC(=O)OCC)c4ccccn4)ccc3n2C)cc1` [dabigatran-etexilate] (10 µM) gave a morphology score in test [1] of 0.027. Also, the SARS-CoV-2 infection rate in test [2] is 98.5% (inactive).

`O=[N+]([O-])c1ccccc1S(=O)(=O)NCC1CCC(CNC[C@H]2CCc3ccccc3C2)CC1` (some centres not stated) (0.833333 µM) registered a morphology score in test [1] of -0.0186. In test [2], the SARS-CoV-2 infection rate was 97.5% (inactive).

Take `Cc1c(O)c(=O)ccn1C` [deferiprone] (10 µM): in test [1], the morphology score was -0.123. Also, the SARS-CoV-2 infection rate in test [2] is 98% (inactive).

Compound `CN(C)CCCCSC(=N)N` (10 µM) had a morphology score in test [1] of 0.0735. Also, in test [2], the SARS-CoV-2 infection rate was 100% (inactive).

`CCOC(=O)[C@H](Cc1ccccc1)NC(=O)c1cc(Cl)c(OCCN2CCN(C)CC2)c(Cl)c1O` (10 µM): in test [1], the morphology score was 0.414. In addition, the SARS-CoV-2 infection rate in test [2] is 76.5% (inactive).

Regarding `CC(C)(Oc1ccc(Cl)cc1)C(=O)OCCOC(=O)c1cccnc1` [etofibrate] (10 µM), in test [1], the morphology score is 0.105. For the same compound, the SARS-CoV-2 infection rate in test [2] is 105% (inactive).

In test [1], `COc1cc(NC(=O)c2cccc(-n3cc(NC(=O)Nc4cccc(C)c4)cn3)c2)cc(OC)c1OC` (10 µM) gave a morphology score of -0.0791. In addition, in test [2], the SARS-CoV-2 infection rate is 104% (inactive).

As for `O=C1C(CC[S+]([O-])c2ccccc2)C(=O)N(c2ccccc2)N1c1ccccc1` (configuration not stated) [sulfinpyrazone] (10 µM), the morphology score in test [1] was found to be 0.0498. For the same compound, in test [2], the SARS-CoV-2 infection rate was 108% (inactive).

Take `COc1ccc2nc3ccc(Cl)cc3c(SCCCN)c2c1` (10 µM): in test [1], the morphology score turned out to be 0.0488. The SARS-CoV-2 infection rate in test [2] is 91.5% (inactive).

For `NC(=O)Cc1cccc(C(=O)c2ccccc2)c1N` [nepafenac] (10 µM), in test [1], the morphology score is 0.0605. Also, the SARS-CoV-2 infection rate in test [2] is 120% (inactive).

In test [1], `N#C/C(=C\c1ccc(O)c(O)c1)C(=O)NCCCc1ccccc1` (0.833333 µM) showed a morphology score of -0.0747. For the same compound, in test [2], the SARS-CoV-2 infection rate was 119% (inactive).

The compound `COC(=O)N[C@H](C(=O)N[C@@H](Cc1ccccc1)[C@@H](O)CN(Cc1ccc(-c2ccccn2)cc1)NC(=O)[C@@H](NC(=O)OC)C(C)(C)C)C(C)(C)C` [atazanavir] (10 µM) had a morphology score in test [1] of 0.129. Moreover, in test [2], the SARS-CoV-2 infection rate is 112% (inactive).

On to `COc1cc([C@@H]2c3cc4c(cc3[C@@H](O[C@@H]3O[C@@H]5CO[C@@H](C)O[C@H]5[C@H](O)[C@H]3O)[C@H]3COC(=O)[C@H]23)OCO4)cc(OC)c1O` [etoposide] (10 µM), for which, in test [1], the morphology score is -0.114. The SARS-CoV-2 infection rate in test [2] was 104% (inactive).

In test [1], `COc1cc2c(CCNC(C)=O)c[nH]c2cc1Cl` [6-chloromelatonin] (10 µM) gave a morphology score of 0.0228. Besides, in test [2], the SARS-CoV-2 infection rate was 104% (inactive).

In test [1], `C=CCN1CC[C@]2(C)c3cc(O)ccc3C[C@H]1[C@H]2C` (10 µM) registered a morphology score of 0.112. Moreover, the SARS-CoV-2 infection rate in test [2] is 102% (inactive).

The values above are taken from the supplement of paper PMC13380429.
